Records with an inconclusive call do not appear. Activity calls are given as the source filed them. Calls follow the shape of the dose curve; as a rule, active = well fitted inhibition curve with a large enough effect; inconclusive = small, poorly fitted or top-dose-only effect; inactive = flat fitted curve, though single readings scatter.
Tests used:
[1] = biological target: Glutathione peroxidase 1 (Homo sapiens) (UniProt P07203); test: Primary qHTS Assay for Inhibitors of Recombinant Selenoprotein Glutathione Peroxidase 1 (GPX1) (AID 1845191); conditions: recombinant GPX1, GR-coupled NADPH fluorescence, 15 min; series mostly up to 48.8 µM; also: nearly all actives have a fitted effect of over 65% in size; as to activity, negative = inhibition: % is scaled to controls: 0 for no effect and ±100 for the full control effect
Outline: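 GPX1 10 nM, GR 100 nM, GSH 1 mM, NADPH 0.5 mM, CHP 0.5 mM (final). 30-min cpd preincubation, RT. Ex340/Em450 read t=0, t=15 min.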

[2] = biological target: Phospholipid hydroperoxide glutathione peroxidase GPX4 (Homo sapiens) (UniProt P36969); test: Primary qHTS Assay for Inhibitors of Recombinant Selenoprotein Glutathione Peroxidase 4 (GPX4) (AID 1845192); conditions: recombinant GPX4, GR-coupled NADPH fluorescence, 15 min; series mostly up to 50 µM; also: nearly all actives have a fitted effect of over 65% in size
Outline: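 qHTS, GR-coupled: GPX4 200 nM + cpd 30 min RT → GSH 1 mM, NADPH 0.5 mM, GR 100 nM → CHP 0.5 mM start; fluor 340/450 at t0 and t15 min; no-enzyme wells as control.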

[3] = qHTS profiling for inhibitors of Plasmodium falciparum proliferation (AID 504749);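 also: 0% = DMSO vehicle and full inhibition = artemisinin control; nearly all actives have a fitted effect of over 60% in size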; conditions: P. falciparum in erythrocytes, SYBR Green DNA, 72 h, at 28.7 µM (top of the series)
Outline: (§1)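 Quantitative HTS: compounds pinned into medium, infected erythrocytes added (0.3% parasitemia, 2.5% hematocrit), 72 h culture at 37 C under 5% CO2. Saponin/Triton lysis with SYBR Green I, overnight RT, then fluorescence read.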

[4] = tested on: 3D7; test: as above; conditions: P. falciparum in erythrocytes, SYBR Green DNA, 72 h; series mostly up to 28.7 µM
Outline: as §1

[5] = tested on: AA1029; test: as above; conditions: P. falciparum in erythrocytes, SYBR Green DNA, 72 h; series mostly up to 28.7 µM
Outline: as §1

[6] = tested on: 7G8; test: as above; conditions: P. falciparum in erythrocytes, SYBR Green DNA, 72 h; series mostly up to 28.7 µM
Outline: as §1

Chain of Phospholipid hydroperoxide glutathione peroxidase GPX4 (Homo sapiens) (P36969 whole entry, looked up): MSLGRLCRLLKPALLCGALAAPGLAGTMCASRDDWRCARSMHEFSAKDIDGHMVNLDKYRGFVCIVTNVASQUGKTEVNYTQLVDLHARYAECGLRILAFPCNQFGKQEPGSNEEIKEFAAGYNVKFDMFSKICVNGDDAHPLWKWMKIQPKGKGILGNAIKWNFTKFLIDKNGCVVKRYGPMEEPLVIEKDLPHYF
Chain of Glutathione peroxidase 1 (Homo sapiens) (P07203 whole entry, looked up): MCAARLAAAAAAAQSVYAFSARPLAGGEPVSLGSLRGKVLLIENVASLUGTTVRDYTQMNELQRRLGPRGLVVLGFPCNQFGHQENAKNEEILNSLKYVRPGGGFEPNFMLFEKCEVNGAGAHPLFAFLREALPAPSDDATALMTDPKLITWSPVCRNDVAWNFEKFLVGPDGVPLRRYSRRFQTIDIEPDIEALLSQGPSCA

CCCCCCCCCCC(CO)CCCCCCCC (configuration not stated)
inactive: Potency [1] | Potency [2] | activity, negative = inhibition ([3]; parasite line A) -1.63% | activity, negative = inhibition ([3]; parasite line B) 6.03% | Potency [4] | Potency [5]

CC(C)=CCC/C(C)=C/CO
inactive: Potency [1] | Potency [2] | activity, negative = inhibition ([3]; parasite line A) -3.97% | Potency [4] | Potency [6] | Potency [5]

C[C@@H](N)C(=O)O
inactive: Potency [1] | Potency [2] | activity, negative = inhibition ([3]; parasite line A) 26.2% | activity, negative = inhibition ([3]; parasite line B) 15.6% | Potency [4] | Potency [6] | Potency [5]

C[C@H]1COc2c(C3(N)CC3)c(F)cc3c(=O)c(C(=O)O)cn1c23
inactive: Potency [1] | Potency [2] | activity, negative = inhibition ([3]; parasite line A) -1.84% | activity, negative = inhibition ([3]; parasite line B) -23.2% | Potency [6] | Potency [5]

CC(CSC(=O)c1ccccc1)C(=O)N1C[C@@H](Sc2ccccc2)C[C@H]1C(=O)O (some centres not stated)
inactive: Potency [1] | activity, negative = inhibition ([3]; parasite line A) 13% | activity, negative = inhibition ([3]; parasite line B) 2.24% | Potency [4] | Potency [6] | Potency [5]

CN(C/C=C/C#CC(C)(C)C)Cc1cccc2ccccc12
inactive: Potency [1] | Potency [2] | activity, negative = inhibition ([3]; parasite line A) -1.32% | activity, negative = inhibition ([3]; parasite line B) -6.19% | Potency [4] | Potency [5]

O=C(NCCCN1CCOCC1)c1ccc(Cl)cc1
inactive: activity, negative = inhibition ([3]; parasite line A) 6.41% | activity, negative = inhibition ([3]; parasite line B) 5.99% | Potency [4] | Potency [6] | Potency [5]

O=C(O)c1cc(=O)c2ccccc2o1
inactive: activity, negative = inhibition ([3]; parasite line A) -22.1% | activity, negative = inhibition ([3]; parasite line B) 5.99% | Potency [4] | Potency [6] | Potency [5]

COc1ccc(C(=O)N2CCN(CC(=O)N3CCOCC3)CC2)cc1
inactive: activity, negative = inhibition ([3]; parasite line A) 2.87% | activity, negative = inhibition ([3]; parasite line B) 20.6% | Potency [4] | Potency [6] | Potency [5]

COC(=O)c1ccccc1C(=O)c1ccc(OCCN2CCCCC2)cc1
inactive: activity, negative = inhibition ([3]; parasite line A) 9.58% | activity, negative = inhibition ([3]; parasite line B) 5.94% | Potency [4] | Potency [6] | Potency [5]

CCOC(N)=O
inactive: activity, negative = inhibition ([3]; parasite line A) 8.86% | activity, negative = inhibition ([3]; parasite line B) 9.69% | Potency [4] | Potency [6] | Potency [5]

O=c1[nH]c(=O)c2ccccc2o1
inactive: activity, negative = inhibition ([3]; parasite line A) 2.32% | activity, negative = inhibition ([3]; parasite line B) 10.5% | Potency [4] | Potency [6] | Potency [5]

O=c1[nH]c2cc(C(F)(F)F)c(N3CCOCC3)cc2n(CP(=O)(O)O)c1=O
inactive: activity, negative = inhibition ([3]; parasite line A) 11.3% | activity, negative = inhibition ([3]; parasite line B) -0.254% | Potency [4] | Potency [6] | Potency [5]

C=CCSCC1Nc2cc(Cl)c(S(N)(=O)=O)cc2S(=O)(=O)N1 (configuration not stated)
inactive: activity, negative = inhibition ([3]; parasite line A) 8.77% | activity, negative = inhibition ([3]; parasite line B) 13.6% | Potency [4] | Potency [6] | Potency [5]
